Results: the supplement of paper PMC11732987, “Enantioselective OTUD7B fragment discovery through chemoproteomics screening and high-throughput optimisation” (Communications Chemistry, 2025)

What was measured:
Assay in all cases: log2 ratio of Biotin-Ahx-Ub-VS probe labelling (fragment/DMSO); higher = less target engagement (more negative = stronger competition), active = hit call of the paper (q ≤ 0.05, log2 ratio ≤ -1)
Settings in all cases: compound concentration: 200 uM; treatment time: 3 h
[1] = biological target: T1, USP42 (UniProt Q9H9J4)
T1 sequence (whole entry): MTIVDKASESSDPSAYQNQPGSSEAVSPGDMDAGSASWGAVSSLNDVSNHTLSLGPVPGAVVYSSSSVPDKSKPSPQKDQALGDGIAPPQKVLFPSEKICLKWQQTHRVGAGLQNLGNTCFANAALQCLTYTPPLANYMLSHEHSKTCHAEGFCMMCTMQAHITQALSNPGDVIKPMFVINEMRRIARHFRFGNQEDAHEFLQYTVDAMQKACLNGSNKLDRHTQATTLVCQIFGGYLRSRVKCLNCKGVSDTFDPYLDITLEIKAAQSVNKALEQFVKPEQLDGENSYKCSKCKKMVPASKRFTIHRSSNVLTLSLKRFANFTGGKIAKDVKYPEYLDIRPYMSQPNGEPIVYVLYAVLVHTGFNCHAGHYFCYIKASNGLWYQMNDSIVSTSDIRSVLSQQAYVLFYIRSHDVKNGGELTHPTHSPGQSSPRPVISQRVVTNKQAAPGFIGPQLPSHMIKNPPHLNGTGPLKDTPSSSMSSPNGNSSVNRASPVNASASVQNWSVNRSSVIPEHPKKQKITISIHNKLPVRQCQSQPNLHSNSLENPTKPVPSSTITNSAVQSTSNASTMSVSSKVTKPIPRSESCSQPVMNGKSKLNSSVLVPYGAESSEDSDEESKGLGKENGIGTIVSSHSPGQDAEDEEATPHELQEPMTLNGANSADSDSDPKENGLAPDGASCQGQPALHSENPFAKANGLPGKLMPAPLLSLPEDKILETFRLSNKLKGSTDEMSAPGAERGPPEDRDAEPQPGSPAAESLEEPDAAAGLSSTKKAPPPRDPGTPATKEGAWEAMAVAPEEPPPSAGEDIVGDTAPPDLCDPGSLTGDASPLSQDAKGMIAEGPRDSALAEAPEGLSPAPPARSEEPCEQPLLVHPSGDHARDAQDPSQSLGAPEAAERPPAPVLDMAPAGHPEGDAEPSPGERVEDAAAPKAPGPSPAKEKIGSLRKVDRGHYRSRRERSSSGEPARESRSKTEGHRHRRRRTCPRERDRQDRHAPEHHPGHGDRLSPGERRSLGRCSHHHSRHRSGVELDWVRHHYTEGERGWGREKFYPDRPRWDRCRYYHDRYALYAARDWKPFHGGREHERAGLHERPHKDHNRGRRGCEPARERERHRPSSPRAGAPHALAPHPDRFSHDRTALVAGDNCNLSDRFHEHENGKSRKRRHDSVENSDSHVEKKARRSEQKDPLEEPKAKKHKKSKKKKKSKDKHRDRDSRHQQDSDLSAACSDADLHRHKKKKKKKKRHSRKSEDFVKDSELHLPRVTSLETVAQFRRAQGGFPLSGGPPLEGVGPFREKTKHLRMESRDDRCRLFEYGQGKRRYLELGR
Outline: (§1)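 HEK293T lysate (495 µg per sample, in Tris/CHAPS/IGEPAL buffer with protease inhibitors) was exposed in triplicate for 3 h to fragment at 200 µM or to vehicle, then to Biotin-Ahx-Ub-VS at 0.5 µM final for 1 h. Labelled DUBs were enriched on NeutrAvidin, digested with LysC and trypsin, and analysed by diaPASEF LC-MS/MS. Spectronaut label-free quantities were normalised to the global median, and values are average log2 ratios of fragment over vehicle from an unpaired t-test. Only proteins with ≥2 unique peptides were used.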

[2] = biological target: USP46 (UniProt P62068)
Chain of USP46 (P62068 whole entry): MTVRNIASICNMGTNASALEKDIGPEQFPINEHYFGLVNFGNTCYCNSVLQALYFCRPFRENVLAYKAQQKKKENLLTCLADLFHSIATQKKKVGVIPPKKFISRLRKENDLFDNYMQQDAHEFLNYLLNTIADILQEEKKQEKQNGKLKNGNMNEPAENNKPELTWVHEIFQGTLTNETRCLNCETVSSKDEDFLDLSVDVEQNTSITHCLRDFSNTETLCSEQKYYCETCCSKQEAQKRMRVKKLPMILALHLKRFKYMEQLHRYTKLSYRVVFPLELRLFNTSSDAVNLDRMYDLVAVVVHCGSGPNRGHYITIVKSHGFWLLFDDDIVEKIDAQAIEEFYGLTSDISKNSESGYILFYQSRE
Outline: as §1

[3] = biological target: T2, USP47 (UniProt Q96K76)
T2 sequence (whole entry): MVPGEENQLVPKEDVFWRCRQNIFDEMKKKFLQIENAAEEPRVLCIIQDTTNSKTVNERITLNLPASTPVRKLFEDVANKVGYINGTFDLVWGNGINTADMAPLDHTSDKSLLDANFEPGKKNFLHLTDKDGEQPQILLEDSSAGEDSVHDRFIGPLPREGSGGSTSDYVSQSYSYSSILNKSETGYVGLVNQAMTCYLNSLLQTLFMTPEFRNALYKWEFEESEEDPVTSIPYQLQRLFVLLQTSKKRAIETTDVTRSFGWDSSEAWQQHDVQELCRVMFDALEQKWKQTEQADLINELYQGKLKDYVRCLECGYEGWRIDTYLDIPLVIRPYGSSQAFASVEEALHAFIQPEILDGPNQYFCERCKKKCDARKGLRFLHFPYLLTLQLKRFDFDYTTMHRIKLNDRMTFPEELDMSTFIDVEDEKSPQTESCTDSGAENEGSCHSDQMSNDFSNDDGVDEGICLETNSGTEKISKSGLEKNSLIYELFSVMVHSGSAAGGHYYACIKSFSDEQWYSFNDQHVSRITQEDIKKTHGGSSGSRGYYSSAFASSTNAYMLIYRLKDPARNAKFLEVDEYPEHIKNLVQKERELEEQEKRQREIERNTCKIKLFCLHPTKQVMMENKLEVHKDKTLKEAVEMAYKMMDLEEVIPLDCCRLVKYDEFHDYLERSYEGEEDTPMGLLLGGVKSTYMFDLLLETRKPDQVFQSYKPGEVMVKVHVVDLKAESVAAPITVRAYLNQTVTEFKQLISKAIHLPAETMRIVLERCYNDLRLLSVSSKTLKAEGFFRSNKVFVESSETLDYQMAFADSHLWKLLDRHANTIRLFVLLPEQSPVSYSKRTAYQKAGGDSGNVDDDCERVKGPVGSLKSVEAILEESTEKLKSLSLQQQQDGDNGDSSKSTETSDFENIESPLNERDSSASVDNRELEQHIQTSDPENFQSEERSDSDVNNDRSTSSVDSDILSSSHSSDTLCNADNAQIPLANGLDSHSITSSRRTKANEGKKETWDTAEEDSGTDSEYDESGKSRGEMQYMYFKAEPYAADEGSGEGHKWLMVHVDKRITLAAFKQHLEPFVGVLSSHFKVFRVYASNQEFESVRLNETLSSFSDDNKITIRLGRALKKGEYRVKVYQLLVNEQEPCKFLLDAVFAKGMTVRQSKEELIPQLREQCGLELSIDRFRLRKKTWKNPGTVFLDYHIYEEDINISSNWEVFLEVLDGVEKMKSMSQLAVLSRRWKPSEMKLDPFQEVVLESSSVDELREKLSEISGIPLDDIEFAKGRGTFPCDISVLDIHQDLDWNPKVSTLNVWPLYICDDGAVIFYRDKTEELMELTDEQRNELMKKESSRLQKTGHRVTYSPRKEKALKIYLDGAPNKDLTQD
Outline: as §1

[4] = biological target: T3, USP48 (UniProt Q86UV5)
T3 sequence (whole entry): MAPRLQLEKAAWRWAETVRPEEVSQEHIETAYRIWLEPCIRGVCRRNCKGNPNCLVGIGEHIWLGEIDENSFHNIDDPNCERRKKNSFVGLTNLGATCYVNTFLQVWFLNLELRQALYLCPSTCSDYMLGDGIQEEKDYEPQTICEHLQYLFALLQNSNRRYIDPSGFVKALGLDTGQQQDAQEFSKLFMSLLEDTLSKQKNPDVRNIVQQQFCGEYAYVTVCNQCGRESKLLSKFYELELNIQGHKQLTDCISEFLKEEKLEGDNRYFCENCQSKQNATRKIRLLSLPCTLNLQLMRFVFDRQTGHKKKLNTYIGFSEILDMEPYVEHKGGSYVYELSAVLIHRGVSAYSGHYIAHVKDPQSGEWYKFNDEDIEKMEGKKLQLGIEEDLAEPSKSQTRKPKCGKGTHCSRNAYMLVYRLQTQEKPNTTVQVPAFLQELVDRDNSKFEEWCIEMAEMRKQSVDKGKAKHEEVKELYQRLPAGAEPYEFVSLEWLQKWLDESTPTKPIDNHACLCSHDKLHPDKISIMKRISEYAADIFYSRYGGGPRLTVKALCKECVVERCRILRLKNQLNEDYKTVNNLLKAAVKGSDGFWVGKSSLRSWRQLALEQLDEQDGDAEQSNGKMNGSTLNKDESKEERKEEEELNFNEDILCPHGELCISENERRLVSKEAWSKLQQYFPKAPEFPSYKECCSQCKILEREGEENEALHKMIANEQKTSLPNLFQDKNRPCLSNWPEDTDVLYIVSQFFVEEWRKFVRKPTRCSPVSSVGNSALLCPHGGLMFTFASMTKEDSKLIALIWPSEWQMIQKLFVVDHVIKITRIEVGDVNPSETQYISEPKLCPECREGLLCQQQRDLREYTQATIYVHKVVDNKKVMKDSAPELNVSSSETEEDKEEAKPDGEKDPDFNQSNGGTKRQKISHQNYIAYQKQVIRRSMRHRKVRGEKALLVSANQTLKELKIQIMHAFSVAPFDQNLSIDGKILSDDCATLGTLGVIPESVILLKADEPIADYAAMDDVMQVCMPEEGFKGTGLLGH
Outline: as §1

[5] = biological target: T4, USP5 (UniProt P45974)
T4 sequence (whole entry): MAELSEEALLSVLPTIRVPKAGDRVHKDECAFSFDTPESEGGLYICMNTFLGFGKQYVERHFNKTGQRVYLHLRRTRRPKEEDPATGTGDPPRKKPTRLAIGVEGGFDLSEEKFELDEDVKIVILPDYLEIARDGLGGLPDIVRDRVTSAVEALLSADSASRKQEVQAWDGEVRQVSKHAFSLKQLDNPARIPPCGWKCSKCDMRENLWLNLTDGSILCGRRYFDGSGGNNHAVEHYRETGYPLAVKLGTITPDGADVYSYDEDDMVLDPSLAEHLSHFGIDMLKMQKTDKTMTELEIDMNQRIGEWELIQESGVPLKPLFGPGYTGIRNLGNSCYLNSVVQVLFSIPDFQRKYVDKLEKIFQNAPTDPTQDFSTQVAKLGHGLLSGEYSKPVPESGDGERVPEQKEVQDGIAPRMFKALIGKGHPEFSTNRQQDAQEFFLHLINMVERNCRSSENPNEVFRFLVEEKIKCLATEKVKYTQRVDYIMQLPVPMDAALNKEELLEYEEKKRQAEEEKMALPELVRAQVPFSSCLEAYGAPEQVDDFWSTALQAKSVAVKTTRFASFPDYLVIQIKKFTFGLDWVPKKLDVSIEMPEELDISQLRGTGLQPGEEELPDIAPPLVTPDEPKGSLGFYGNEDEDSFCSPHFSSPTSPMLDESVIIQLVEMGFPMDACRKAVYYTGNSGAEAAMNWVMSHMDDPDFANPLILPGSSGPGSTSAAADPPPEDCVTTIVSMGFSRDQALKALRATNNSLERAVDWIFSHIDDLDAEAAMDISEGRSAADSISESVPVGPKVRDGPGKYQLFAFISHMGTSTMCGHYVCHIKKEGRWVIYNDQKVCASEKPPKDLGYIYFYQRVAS
Outline: as §1

[6] = biological target: USP54 (UniProt Q70EL1)
Chain of USP54 (Q70EL1 whole entry): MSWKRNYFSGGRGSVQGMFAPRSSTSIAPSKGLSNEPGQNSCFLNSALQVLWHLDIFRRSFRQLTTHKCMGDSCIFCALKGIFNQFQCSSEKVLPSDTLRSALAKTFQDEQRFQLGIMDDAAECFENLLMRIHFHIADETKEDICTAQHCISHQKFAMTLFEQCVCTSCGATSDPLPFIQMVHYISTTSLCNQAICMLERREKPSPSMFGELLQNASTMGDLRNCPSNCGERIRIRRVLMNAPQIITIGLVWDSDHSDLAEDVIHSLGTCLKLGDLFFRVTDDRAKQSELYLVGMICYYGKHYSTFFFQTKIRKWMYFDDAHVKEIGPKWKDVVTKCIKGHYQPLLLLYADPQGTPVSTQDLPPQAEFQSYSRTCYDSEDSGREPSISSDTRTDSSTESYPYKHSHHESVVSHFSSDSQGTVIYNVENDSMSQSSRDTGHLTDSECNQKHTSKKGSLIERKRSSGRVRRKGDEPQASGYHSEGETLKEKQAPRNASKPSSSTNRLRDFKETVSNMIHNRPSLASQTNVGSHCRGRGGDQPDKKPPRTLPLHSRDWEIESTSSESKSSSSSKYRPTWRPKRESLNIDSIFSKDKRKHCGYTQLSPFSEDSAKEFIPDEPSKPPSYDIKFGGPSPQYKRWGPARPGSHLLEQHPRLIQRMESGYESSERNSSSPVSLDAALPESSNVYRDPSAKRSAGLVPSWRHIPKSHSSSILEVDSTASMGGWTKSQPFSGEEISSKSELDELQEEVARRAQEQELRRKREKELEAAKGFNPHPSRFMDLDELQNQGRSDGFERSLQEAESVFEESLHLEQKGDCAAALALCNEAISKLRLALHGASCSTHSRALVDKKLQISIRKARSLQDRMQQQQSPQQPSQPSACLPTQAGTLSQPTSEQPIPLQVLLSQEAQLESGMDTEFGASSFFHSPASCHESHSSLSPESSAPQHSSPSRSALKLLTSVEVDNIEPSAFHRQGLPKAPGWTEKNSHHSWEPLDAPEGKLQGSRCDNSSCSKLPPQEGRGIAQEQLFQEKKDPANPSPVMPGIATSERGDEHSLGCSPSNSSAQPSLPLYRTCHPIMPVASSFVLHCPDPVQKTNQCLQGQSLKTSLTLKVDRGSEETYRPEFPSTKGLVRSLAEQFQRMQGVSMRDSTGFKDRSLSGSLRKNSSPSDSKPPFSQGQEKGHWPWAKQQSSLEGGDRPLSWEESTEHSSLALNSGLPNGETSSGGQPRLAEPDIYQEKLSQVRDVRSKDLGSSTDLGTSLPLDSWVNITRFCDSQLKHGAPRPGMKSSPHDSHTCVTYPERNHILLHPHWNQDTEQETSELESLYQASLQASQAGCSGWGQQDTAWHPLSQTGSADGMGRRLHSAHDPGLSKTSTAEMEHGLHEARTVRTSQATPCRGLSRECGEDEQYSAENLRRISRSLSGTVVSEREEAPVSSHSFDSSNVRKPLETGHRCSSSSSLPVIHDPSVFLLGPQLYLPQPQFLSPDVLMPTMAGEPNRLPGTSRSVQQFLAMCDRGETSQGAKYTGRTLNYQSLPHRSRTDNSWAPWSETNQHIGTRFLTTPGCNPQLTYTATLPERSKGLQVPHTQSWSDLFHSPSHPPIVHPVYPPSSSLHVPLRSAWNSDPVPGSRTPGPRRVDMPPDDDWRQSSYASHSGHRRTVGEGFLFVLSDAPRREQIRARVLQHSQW
Outline: as §1

[7] = biological target: USP7 (UniProt Q93009)
Chain of USP7 (Q93009 whole entry, looked up): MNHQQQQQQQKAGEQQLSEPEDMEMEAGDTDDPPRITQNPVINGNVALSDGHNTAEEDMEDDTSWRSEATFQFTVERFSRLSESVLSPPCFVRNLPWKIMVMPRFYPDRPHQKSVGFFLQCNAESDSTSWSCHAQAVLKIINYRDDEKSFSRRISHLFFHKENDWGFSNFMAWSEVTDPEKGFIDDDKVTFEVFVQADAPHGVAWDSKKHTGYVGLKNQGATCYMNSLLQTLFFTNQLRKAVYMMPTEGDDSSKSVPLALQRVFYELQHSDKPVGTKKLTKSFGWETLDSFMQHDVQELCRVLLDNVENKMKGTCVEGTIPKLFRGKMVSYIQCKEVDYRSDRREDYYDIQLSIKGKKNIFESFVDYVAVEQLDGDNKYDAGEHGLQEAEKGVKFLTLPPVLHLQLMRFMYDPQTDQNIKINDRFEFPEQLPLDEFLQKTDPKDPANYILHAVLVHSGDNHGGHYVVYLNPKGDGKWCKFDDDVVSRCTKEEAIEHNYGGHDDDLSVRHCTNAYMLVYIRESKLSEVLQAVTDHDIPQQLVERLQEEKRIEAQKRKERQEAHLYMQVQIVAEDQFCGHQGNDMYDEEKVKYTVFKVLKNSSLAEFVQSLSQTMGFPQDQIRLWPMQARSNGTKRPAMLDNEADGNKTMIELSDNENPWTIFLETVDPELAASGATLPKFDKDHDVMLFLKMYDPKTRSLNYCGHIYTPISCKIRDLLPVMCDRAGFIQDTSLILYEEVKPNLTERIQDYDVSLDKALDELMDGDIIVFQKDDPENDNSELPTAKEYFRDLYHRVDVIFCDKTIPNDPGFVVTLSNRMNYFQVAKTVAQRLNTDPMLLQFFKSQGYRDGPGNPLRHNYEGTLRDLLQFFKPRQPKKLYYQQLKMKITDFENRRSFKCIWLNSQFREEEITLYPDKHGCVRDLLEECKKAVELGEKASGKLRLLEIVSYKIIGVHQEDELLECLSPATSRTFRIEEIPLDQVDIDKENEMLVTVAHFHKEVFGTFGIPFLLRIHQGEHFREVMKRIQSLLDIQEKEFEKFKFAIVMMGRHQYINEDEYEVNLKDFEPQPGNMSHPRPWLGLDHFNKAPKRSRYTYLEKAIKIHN
Outline: as §1

[8] = biological target: T5, USP8 (UniProt P40818)
T5 sequence (whole entry): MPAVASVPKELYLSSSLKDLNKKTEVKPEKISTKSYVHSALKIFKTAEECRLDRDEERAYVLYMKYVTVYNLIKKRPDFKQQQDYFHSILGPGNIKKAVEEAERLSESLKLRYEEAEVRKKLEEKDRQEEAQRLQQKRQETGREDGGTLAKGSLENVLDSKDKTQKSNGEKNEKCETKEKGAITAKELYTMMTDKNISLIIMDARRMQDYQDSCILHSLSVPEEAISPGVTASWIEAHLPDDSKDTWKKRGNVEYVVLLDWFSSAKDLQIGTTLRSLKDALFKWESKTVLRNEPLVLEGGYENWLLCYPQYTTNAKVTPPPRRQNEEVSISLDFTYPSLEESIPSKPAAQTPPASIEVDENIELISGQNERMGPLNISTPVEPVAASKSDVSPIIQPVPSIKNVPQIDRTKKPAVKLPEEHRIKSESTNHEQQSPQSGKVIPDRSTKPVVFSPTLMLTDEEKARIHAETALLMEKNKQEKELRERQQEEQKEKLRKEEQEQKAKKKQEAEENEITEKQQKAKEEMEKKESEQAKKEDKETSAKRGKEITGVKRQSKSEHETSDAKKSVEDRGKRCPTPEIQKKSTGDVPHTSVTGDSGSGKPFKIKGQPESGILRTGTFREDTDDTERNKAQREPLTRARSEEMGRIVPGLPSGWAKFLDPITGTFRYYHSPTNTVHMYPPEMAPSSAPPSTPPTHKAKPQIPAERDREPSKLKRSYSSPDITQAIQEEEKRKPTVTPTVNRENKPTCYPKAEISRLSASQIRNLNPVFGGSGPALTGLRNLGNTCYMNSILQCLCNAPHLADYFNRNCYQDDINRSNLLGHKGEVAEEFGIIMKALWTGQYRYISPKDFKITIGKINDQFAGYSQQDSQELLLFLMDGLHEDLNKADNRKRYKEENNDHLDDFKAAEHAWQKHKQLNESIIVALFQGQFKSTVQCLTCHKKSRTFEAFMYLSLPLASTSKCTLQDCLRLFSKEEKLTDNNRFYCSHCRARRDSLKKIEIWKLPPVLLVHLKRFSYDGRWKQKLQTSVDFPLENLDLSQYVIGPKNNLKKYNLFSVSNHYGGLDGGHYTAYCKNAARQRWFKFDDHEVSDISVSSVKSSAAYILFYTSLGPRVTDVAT
Outline: as §1

Measured: log2 ratio of Biotin-Ahx-Ub-VS probe labelling

CC(NC(=O)CCl)c1cccc(Cl)c1 (stereo not drawn)
inactive: [1] -0.459 | [2] -0.115 | [3] -0.252 | [4] -0.283 | [5] 0.0893 | [6] 0.882 | [7] -0.385 | [8] -0.413
